Assay results reported in ChEMBL document CHEMBL3433997, “St. Jude Leishmania screening dataset” (2016).

These compounds were tested against Glucose transporter (Leishmania mexicana) (UniProt O61059) (assay: ST_JUDE_LEISH: Cytotoxicity at 2uM final concentration against transgenic Leishmania Mexicana promastigotes LmGT2 that are glucose transport deficient and complemented with the L. Mexicana glucose transporter 2. Activity is measured by DNA content using SYBR green in vitro).
Type: functional
With `CC(C)(C)c1ccc2[nH]c(-c3ccc(C(=O)NC4CCN(Cc5ccccc5)CC4)s3)nc2c1` the inhibition was 1.79%.
Work on `Cc1ccc2c(Cl)c(C(=O)N3CCCc4ccccc43)sc2c1` yielded an inhibition of 3.16%.
Compound `Cc1cccc2nc(-c3ccc(-c4cccc(NC(=O)c5ccncc5)c4)cc3)[nH]c12` has an inhibition of 1.08%.
`Cc1cc(NCCC(=O)NCCOc2ccccc2)nc(NCCc2ccccc2)n1` showed an inhibition of 0.66%.
`CCCN1CCN(CCCNC(=O)c2cc3c(-c4ccc(Cl)cc4)nn(C)c3s2)CC1` showed an inhibition of 10.2%.
For `Cc1ccc(C)c(Cn2ccc3nc(Cl)nc(Cl)c32)c1`, the inhibition was 0.45%.
In the case of `O=C(NCCc1ccc(F)cc1)c1ccc(N2CCN(c3ccncc3)CC2)nc1`, the inhibition is reported as -4.35%.
With `Cc1ccoc1C(=O)Nc1cccc(-c2cccc(-c3nc4cc(C(F)(F)F)ccc4[nH]3)c2)c1` the inhibition was -0.44%.
Work on `c1ccc2oc(-c3cc4ccncc4cc3OC3CCNCC3)cc2c1` yielded an inhibition of -3.28%.
`O=C(NCCCCCN1CCCN(C(=O)Nc2ccc(F)c(C(F)(F)F)c2)CC1)C1CC1c1ccc(Cl)c(Cl)c1` (stereo not given) showed an inhibition of 0.2%.
`COc1cc(Cc2cnc(N)nc2N)ccc1OCc1csc(-c2ccc(Cl)cc2)n1` showed an inhibition of 9.8%.
`CCn1c(SCC(=O)Nc2cc(C(F)(F)F)ccc2Cl)nc2ccccc2c1=O` was tested, and the inhibition was 4.32%.
For `CN(C)CCNC(=O)c1cccc(-c2cnc3ccc(NCc4ccc(Cl)c(Cl)c4)nn23)c1`, the inhibition was 7.6%.
Work on `CC(C)Cc1cn(-c2nc(-c3nc4ccccc4[nH]3)cs2)c2ccncc12` yielded an inhibition of 3.29%.
`CCCCSc1c(CNCCCCCCNCc2ccc3ccccc3c2SCCCC)ccc2ccccc12` was tested, and the inhibition was 0.58%.
`COc1ccc(CN2CCCN(Cc3cccc(C(=O)Nc4ccc(C(C)(C)C)cc4)c3)CC2)cc1` gave an inhibition of 3.17%.
With `Cc1cc(N[C@@H](Cc2ccccc2)C(=O)NCCOc2ccccc2)nc(NCC2CCCCC2)n1` the inhibition was 0.5%.
With `COc1ccc2[nH]c(C)cc(=NN=Cc3cccc(Cl)c3)c2c1` the inhibition was -1.05%.
In the case of `COc1ccc2c(NCCc3ccccc3)cc(-c3ccccc3)nc2c1`, the inhibition is reported as 4.05%.
With `CC(C)Oc1ccc(C=CC(=O)Nc2noc3ccccc23)cc1` the inhibition was 2.36%.
Compound `O=C(Nc1ccc(Cl)cc1C(=O)Nc1cccc(F)c1)c1ccc([N+](=O)[O-])cc1` has an inhibition of 1.58%.
In the case of `N=C(N)c1ccc(Nc2nccc(Nc3nc(-c4ccccc4)cs3)n2)cc1`, the inhibition is reported as -0.9%.
Compound `COc1ccc(-c2ncnc(C(F)(F)F)c2-c2ccc(Cl)cc2)c(O)c1` has an inhibition of 2.96%.
In the case of `COc1ccc(CN2CCN(CC(=O)Nc3cc(Cl)ccc3-n3cncn3)CC2)cc1F`, the inhibition is reported as -0.67%.
In the case of `O=C(/C=C/c1ccc(I)cc1)NCCCCCN1CCC(c2c[nH]c3ccc(O)cc23)CC1`, the inhibition is reported as 1.49%.
Work on `CCCNC(=O)Nc1cc2cc(-c3cccc(CN4CCCCC4)c3)ccc2n2c(C)nnc12` yielded an inhibition of 0.91%.
With `C[C@H](Cc1ccc(OCCCCCOc2ccc(C[C@@H](C)NC[C@H](O)c3cccc(Cl)c3)cc2)cc1)NC[C@H](O)c1cccc(Cl)c1` the inhibition was 107%.
Work on `Clc1nc(Cl)c2c(ccn2Cc2ccccc2)n1` yielded an inhibition of 2.54%.
Compound `CC(C)CNCc1cccc(-c2ccc(CN(CCCN3CCN(C)CC3)C(=O)/C=C/c3ccccc3)cc2)c1` has an inhibition of 3.9%.
`CC(=O)NCCNc1nccc(N2CCc3ncnc(Nc4ccc(OCc5cccc(F)c5)c(Cl)c4)c3C2)n1` showed an inhibition of -2.74%.
With `CC(=O)c1ccc(NC(=O)Nc2ccc(N(C)c3ccnc(Nc4cccc(CS(C)(=O)=O)c4)n3)cc2)cc1` the inhibition was 4.04%.
`Cc1[nH]c2ccc(NS(C)(=O)=O)cc2c1C1CCN(CCC2CCN(C(=O)/C=C/c3ccc(Cl)c(Cl)c3)CC2)CC1` gave an inhibition of -1.24%.
`CC(=O)Nc1ccc(C(=O)Nc2ccc(-c3cccc(-c4nc5cc(F)ccc5[nH]4)c3)cc2)cn1` was tested, and the inhibition was -4.38%.
With `Cc1cccc2nc(-c3cccc(-c4cccc(CNCc5ccc(S(C)(=O)=O)cc5)c4)c3)[nH]c12` the inhibition was -0.24%.
In the case of `O=C1Nc2ccc3ncccc3c2/C1=C/Nc1ccc(N2CCN(CCO)CC2)cc1`, the inhibition is reported as 2.47%.
Compound `N#Cc1cncc(-c2nc3c(N4CCC(Cc5ccccc5)CC4)cccc3n2C2CCNC2)c1` (stereo not given) has an inhibition of -0.61%.
`CCOc1ccc(OCCCON2C(=N)N=C(N)NC2(C)C)cc1` showed an inhibition of 0.05%.
`COc1ccc(C=NN=c2cc(C)[nH]c3c(C)cccc23)c2ccccc12` was tested, and the inhibition was 5.67%.
Compound `CC(C)C[C@H]1c2[nH]c3ccc(Cl)cc3c2CCN1C(=O)CCc1ccccc1` has an inhibition of -0.65%.
`O=C(Nc1cccc(CN2CCCN(Cc3ccccc3)CC2)c1)c1ccc(-c2ccccc2)cc1` was tested, and the inhibition was -0.61%.
